The text below walks through data of paper PMC5540273 (PLoS ONE, 2017).

Molecules are shown by their SMILES.

Among the test systems are WNK1; WNK2; WNK3; WNK4.
What all share (conditions): concentration: 1 μM,replicates: in singlicate; n = 1
For another assay, the system named is T1, YANK1.
T1 construct: gene STK32A

The test system of another assay is T2, YANK2.
T2 construct: gene STK32B

The test system of another assay is T3, YANK3.
T3 construct: gene STK32C

For the next assay, the system named is T4, YES.
T4 construct: gene YES1

For a further assay, the system named is T5, YSK1.
T5 construct: gene STK25

For a further assay, the system named is T6, YSK4.
T6 construct: gene MAP3K19
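Further: KINOMEscan kinase panel screen.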

On to `C[C@@H]1CNc2c(sc3ccc4nc(-c5ccc(O)cc5)ccc4c23)C(=O)N1`, for which the “%Inh” value amounted to 0% in the assay with WNK1; 2% with WNK2; 0% with WNK3; 11% in the assay with WNK4; 0% in the assay on YANK1; 9% in the assay with YANK2. Also, the “%Inh” value in the assay with YANK3 is 1%; in the assay on YES, 0%; with YSK1 it was 0%; in the assay with YSK4 it was 46%.
On to `CCNCC(Cc1ccccc1)NC(=O)c1cc(Br)c(-c2ccnc3[nH]ccc23)s1.Cl.Cl` (stereo not drawn) [GSK1383280], for which the “%Inh” value is recorded as 0% in the assay with WNK1; 0% in the assay on WNK2; 9% in the assay with WNK3; 28% in the assay on WNK4; 23% with YANK1; 0% with YANK2. Moreover, the “%Inh” value turned out to be 11% in the assay with YANK3, 19% with YES, 18% in the assay on YSK1 and 92.5% in the assay with YSK4.
Turning to `Cn1ccc2ncnc(Oc3ccc(NC(=O)Nc4cccc(C(F)(F)F)c4)c(F)c3)c21`, the “%Inh” value worked out at 0% in the assay on WNK1; 0% in the assay with WNK2; 0% in the assay on WNK3; 7% in the assay with WNK4; 0% in the assay on YANK1; 0% in the assay with YANK2. The “%Inh” value in the assay on YANK3 worked out at 1%; with YES it was 0%; in the assay with YSK1, 0%; with YSK4, 68%.
As to `CS(=O)c1ccc(-c2coc3ccc(-c4n[nH]c(=O)o4)cc23)cc1` (stereo not drawn), the “%Inh” value amounted to 0% in the assay with WNK1; 0% in the assay with WNK2; 0% in the assay on WNK3; 0% in the assay with WNK4; 9% with YANK1; 10% in the assay on YANK2. Further, the “%Inh” value is recorded as 0% in the assay on YANK3, 0% with YES, 7% in the assay on YSK1 and 55% in the assay on YSK4.
Turning to `Cc1ccn2nc(-c3ccc(F)cc3)c(-c3ccncc3)c2c1.Cl` [GW457859], the “%Inh” value is given as 0% with WNK1; 5% in the assay with WNK2; 30% in the assay on WNK3; 55% in the assay with WNK4; 91.9% in the assay on YANK1; 13% with YANK2. The “%Inh” value in the assay on YANK3 is recorded as 0%; in the assay on YES, 5%; with YSK1, 15%; with YSK4, 0%.
Turning to `O=c1[nH]cc(-c2ccc(O)cc2)c2sc(-c3ccncc3)cc12` [GSK1033723], the “%Inh” value with WNK1 worked out at 1%; with WNK2, 26%; in the assay with WNK3 it was 18%; in the assay on WNK4, 10%; in the assay with YANK1, 10%; with YANK2, 0%. Further, the “%Inh” value in the assay with YANK3 was 14%; with YES it was 5%; with YSK1 it was 0%; with YSK4, 98.8%.
As to `COc1cc2nccc(Nc3ccc(Oc4ccccc4)cc3)c2cc1OC.Cl` [GI261656], the “%Inh” value was determined as 0% with WNK1; 0% with WNK2; 42% with WNK3; 28% with WNK4; 7% in the assay with YANK1; 0% in the assay on YANK2. In addition, the “%Inh” value with YANK3 was 0%; in the assay on YES, 79%; in the assay with YSK1, 0%; with YSK4, 0%.
As for `Cn1ccc2ncnc(Oc3ccc(NC(=O)Nc4ccnc(C(F)(F)F)c4)c(Cl)c3)c21`, the “%Inh” value with WNK1, in the assay on WNK2, in the assay on WNK3, with WNK4, with YANK1 and in the assay with YANK2 was 0% in each case. For the same compound, the “%Inh” value came out at 0% in the assay on YANK3, 0% in the assay on YES, 0% in the assay on YSK1 and 14% in the assay on YSK4.
Regarding `COc1cc(Nc2nccc(N3CCC(NC(=O)c4cccc(C#N)c4)C3)n2)cc(OC)c1OC` (stereo not drawn) [GSK1379751], the “%Inh” value came out at 13% in the assay on WNK1; 19% in the assay with WNK2; 37% in the assay with WNK3; 39% in the assay on WNK4; 0% in the assay on YANK1; 0% in the assay on YANK2. Also, the “%Inh” value in the assay on YANK3 was 0%; in the assay on YES, 20%; with YSK1, 3%; in the assay on YSK4 it was 39%.
As for `Cc1ccc(CC(=O)N2CCc3cc(-c4cn(C)c5ncnc(N)c45)ccc32)cc1` [GSK2634758], the “%Inh” value amounted to 12% with WNK1; 0% with WNK2; 53% in the assay on WNK3; 17% in the assay on WNK4; 15% in the assay on YANK1; 0% with YANK2. Further, the “%Inh” value with YANK3 is listed as 10%; in the assay on YES, 25%; in the assay on YSK1, 26%; in the assay on YSK4, 50%.
As to `O=C(Nc1cccc(Oc2ccc3nccn3n2)c1)Nc1cccc(C(F)(F)F)c1`, the “%Inh” value was 0% with WNK1; 0% with WNK2; 0% in the assay on WNK3; 20% in the assay with WNK4; 0% in the assay with YANK1; 0% with YANK2. The “%Inh” value is on record as 0% in the assay on YANK3, 0% in the assay with YES, 0% in the assay on YSK1 and 96.1% with YSK4.
For `Cc1cccc(-c2nc(Nc3ccncc3)c3sccc3n2)n1` [GW869641], the “%Inh” value in the assay with WNK1 is recorded as 27%; with WNK2, 0%; with WNK3, 21%; in the assay with WNK4, 17%; with YANK1, 20%; in the assay with YANK2, 14%. The “%Inh” value in the assay on YANK3 is on record as 0%; in the assay with YES, 0%; in the assay on YSK1, 0%; in the assay with YSK4, 41%.
With `CC(C)c1nc(-c2cccc(NS(=O)(=O)c3ccccc3)c2)c(-c2ccnc(Nc3ccc4c(c3)CN(C)CC4)n2)s1` [GSK1649598], the “%Inh” value in the assay with WNK1 is 8%; with WNK2, 0%; in the assay on WNK3, 12%; with WNK4, 0%; with YANK1, 20%; in the assay on YANK2, 28%. For the same compound, the “%Inh” value in the assay on YANK3 is 11%; in the assay on YES, 99.7%; with YSK1, 56%; with YSK4, 55%.
In the case of `CSc1nccc(-c2c(-c3ccc(F)cc3)ncn2CCCN2CCOCC2)n1.Cl` [SB-217146], the “%Inh” value in the assay with WNK1 was 21%; in the assay with WNK2 it was 0%; with WNK3 it was 0%; in the assay on WNK4, 0%; in the assay on YANK1 it was 0%; in the assay with YANK2, 0%. For the same compound, the “%Inh” value amounted to 0% in the assay with YANK3, 0% with YES, 0% with YSK1 and 25% with YSK4.
As to `FC(F)(F)c1cc(Br)cc(Nc2nccc(-c3cnn4ncccc34)n2)c1` [GW810578], the “%Inh” value with WNK1 was determined as 14%; in the assay with WNK2, 25%; in the assay with WNK3, 0%; in the assay with WNK4, 0%; with YANK1, 0%; in the assay on YANK2, 0%. Further, the “%Inh” value stood at 25% in the assay on YANK3, 0% with YES, 0% in the assay on YSK1 and 64% with YSK4.
Regarding `Cc1n[nH]c2cc(Nc3ccnc(Nc4cccc(CN5CCOCC5)c4)n3)ccc12` [GW682569], the “%Inh” value with WNK1 is recorded as 8%; in the assay on WNK2 it was 19%; in the assay with WNK3, 21%; in the assay with WNK4 it was 32%; with YANK1, 9%; with YANK2, 0%. Also, the “%Inh” value in the assay on YANK3 is 3%; with YES, 22%; in the assay with YSK1, 10%; with YSK4, 90%.
Take `Cn1ccc2ncnc(Oc3ccc(NC(=O)Nc4cncc(C(F)(F)F)c4)c(Cl)c3)c21`: the “%Inh” value is reported as 0% in the assay with WNK1; 0% in the assay on WNK2; 0% in the assay with WNK3; 0% in the assay on WNK4; 0% in the assay on YANK1; 2% with YANK2. For the same compound, the “%Inh” value turned out to be 25% with YANK3, 0% with YES, 0% in the assay on YSK1 and 17% with YSK4.
In the case of `O=C(Nc1ccc(Oc2ccc3nc(NC(=O)C4CC4)cn3n2)c(F)c1)c1cccn(-c2ccccc2)c1=O`, the “%Inh” value with WNK1, in the assay with WNK2, with WNK3, with WNK4, in the assay on YANK1 and in the assay with YANK2 was 0% each time. Moreover, the “%Inh” value in the assay on YANK3 is 37%; with YES, 45%; in the assay on YSK1, 0%; in the assay on YSK4, 0%.
